Screening results deposited in PubChem by several laboratories.
D1 mod: allosteric modulators of human D1 dopamine receptor. B-score at 10 µM. actives 5.9% (n = 58,000). HEK293 D1, CRE-luciferase, dopamine EC30 potentiation; actives deviate in either direction;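 active = luminescence count or its row- and column-corrected plate score outside the 99.7% band of the plate's sample wells, on either side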
WNV NS2B-NS3 inh: blocks West Nile virus NS2B-NS3 protease activity; P06935; WNV NS2B-NS3 protease, fluorogenic substrate Ex360/Em465; active compounds read low; z-score (no concentration beside the values); actives 0.18% (n = 65,000); in the data active = z-score below about -3
M1 antag: M1 muscarinic receptor (rat) antagonism; B-score at 10 µM; CHO-M1 cells, Fluo-4 calcium, ACh EC80 antagonist mode; active compounds read low; actives 3.4% (n = 64,000);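 active = calcium fluorescence response, raw or row-and-column corrected B-score, differing from the plate sample mean either way at a set confidence level, mostly lower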
Target sequence (P08482 whole entry, looked up): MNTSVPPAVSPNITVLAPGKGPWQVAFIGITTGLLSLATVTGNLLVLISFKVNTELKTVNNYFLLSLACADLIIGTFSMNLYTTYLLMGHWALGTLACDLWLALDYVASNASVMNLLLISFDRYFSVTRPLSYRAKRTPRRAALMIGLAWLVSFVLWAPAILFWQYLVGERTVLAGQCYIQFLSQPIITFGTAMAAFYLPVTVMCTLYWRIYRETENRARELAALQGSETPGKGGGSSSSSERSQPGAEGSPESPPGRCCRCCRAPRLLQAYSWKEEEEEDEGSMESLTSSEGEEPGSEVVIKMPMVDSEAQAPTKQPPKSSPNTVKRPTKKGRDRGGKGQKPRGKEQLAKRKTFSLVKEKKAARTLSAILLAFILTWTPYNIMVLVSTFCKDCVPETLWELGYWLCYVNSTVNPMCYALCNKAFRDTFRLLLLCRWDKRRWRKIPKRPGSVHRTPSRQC
M1 ag: agonists of M1 muscarinic receptor | B-score at 10 µM | actives 3% (n = 64,000) | CHO-M1 cells, Fluo-4 calcium fluorescence, agonist mode; active compounds read high | AID 626;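 active = fluorescence rise, raw or as B-score row- and column-corrected plate score, outside the 99.7% band of its plate's samples, either direction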
Htt clearance: mutant huntingtin protein clearance; HeLa Exon1htt(103Q)mCFP, aggregate imaging; zero = plate's median compound well; inhibition, % at 1.5 µM; actives 0.42% (n = 47,000); AID 853;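 active = inhibition of aggregate fluorescence above about 70%, also judged a hit by eye on the cell image, limit read from the data, passing the limit was not always enough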;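 also: cells exposed to compound for three days before fixation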
M1 antag conf: confirmation of rat M1 muscarinic receptor antagonists; shares compounds with M1 antag; calcium response (max-min fluorescence) at 10 µM; AID 677; actives 43% (n = 1,700); CHO-M1 cells, Fluo-4 calcium, ACh EC80 antagonism; active compounds read low;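 active = calcium response below the same-plate mean of wells given acetylcholine alone at its 80%-effect dose, minus 3 SD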;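 also: raw fluorescence intensity difference in arbitrary instrument units and not normalized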
mGluR4 antag: selectivity test for M1 antagonists: human mGluR4 receptor; shares compounds with M1 antag; CHO-mGluR4 calcium flux, Fluo-4 fluorescence, glutamate EC80; active compounds read low; fluorescence response (max-min) at 10 µM; actives 0.9% (n = 1,700);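 active = fluorescence response below the plate's average for near-maximal glutamate wells, less 3 SD of those wells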;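 also: raw unnormalized fluorescence span taken in the window right after glutamate addition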
* hit, by the source's call; / = no result given. This is a sample that favours compounds with a hit; in the whole collection about 8.9% have one here.

SMILES	D1 mod	WNV NS2B-NS3 inh	M1 antag	M1 ag	Htt clearance	M1 antag conf	mGluR4 antag
c1coc(CNc2nc3nonc3nc2NCc2ccco2)c1	-0.84	1.1	-0.035	-0.023	/	/	/
O=C(NCCN1CCOCC1)c1ccc2c(c1)N(Cc1ccc(F)cc1)C(=O)CS2	-0.38	0.57	-9.1*	0.47	/	398*	214
Oc1c(C(Nc2ccccn2)c2ccccn2)ccc2cccnc12 (stereo not given)	1.1	1.4	-3.6*	2.3	/	602	189
Cc1cc2c(c(SCC(=O)NCCc3ccccc3)n1)C(=O)OC2	/	/	/	/	-56	/	/
CCN(CC)S(=O)(=O)c1ccc(C(=O)OC2CCCCC2CN(C)C)cc1 (stereo not given)	/	-0.63	-4.6*	0.048	/	509	219
Cc1cc(N2CCN(c3ccccn3)CC2)n2c(nc3ccccc32)c1C#N	-1.7	1.9	-2.2*	3.1	18	576	127*
COc1ccc(N=C2C(=O)Nc3ccccc32)cc1	-0.83	0.07	-4.4*	1.7	/	700	197
Cc1cc(N2CCCN(C)CC2)nc2cc(Cl)ccc12	/	0.23	-3.7*	-1.3	/	378*	259
O=C1c2ccccc2C(=O)N1CCCc1nc2ccccc2c(=O)n1Cc1ccco1	0.0057	-0.29	-0.81	-0.32	/	/	/
Nc1[nH]c(=S)[nH]c(=O)c1-c1ccccc1	0.53	-0.66	-2.3*	0.57	-192	638	172
Clc1ccc(OCCn2ccnc2)c(Cl)c1	0.26	-0.8	-3*	-1.7	-45	408*	211
CN1CCc2nc3sc(C(=O)C45CC6CC(CC(C6)C4)C5)c(N)c3cc2C1	/	/	/	/	5	/	/
N=C1C(c2ccc(Br)cc2)=C(O)C2CCc3ccccc3N12 (stereo not given)	-0.36	1.1	0.21	-0.16	/	/	/
C=CCOC(=O)c1sc(N2C(=O)c3oc4ccccc4c(=O)c3C2c2ccco2)nc1C (stereo not given)	1.5	-0.2	0.22	-0.39	/	/	/
O=C(NCCN1CCCCC1)Nc1ccc(F)c(Cl)c1	-1.1	0.25	-2.8*	0.23	/	569	216
Cc1ccc(Cn2c(SCCN3CCCCC3)nc3c2c(=O)[nH]c(=O)n3C)cc1	-0.35	0.49	-1.9*	0.015	-43	457*	232
O=C(Cn1cc(C(=O)c2ccco2)c2ccccc21)NC1CCCC1	-0.42	-1.3	-0.49	0.55	43	/	/
COc1ccc(C(=O)N2CCN(c3ccc(C)cc3C)CC2)cc1OC	0.3	-1.3	0.036	-1.3	/	/	/
CCOC(=O)CC(=O)Nc1ccc(Br)cc1C(=O)O	-0.42	-0.31	-1.5	0.35	21	/	/
CN1/C(=C\C(=O)c2cccs2)Sc2ccccc21	-4.8*	-0.8	-6.5*	-1.1	/	545	179
CCOc1cc2c(cc1C(C)(C)C)NC(=O)CS2	/	0.23	-0.086	0.07	/	/	/
COc1ccc(N2CCN(C(CNS(=O)(=O)c3cc(F)ccc3F)c3cccnc3)CC2)cc1 (stereo not given)	0.19	0.97	0.28	-0.12	/	/	/
CCCCN1C2=NCCCN2c2ccccc21	/	/	/	/	29	/	/
COc1ccccc1C1NC(=O)NC(C)=C1C(=O)OC1CCCCC1 (stereo not given)	-0.0052	-0.51	1.7	1.2	/	/	/
COC(=O)c1cc2oc(C)cc2n1CC(=O)N1CCCc2ccccc21	1.5	-0.92	-0.18	-0.87	38	/	/
SMILES	D1 mod	WNV NS2B-NS3 inh	M1 antag	M1 ag	Htt clearance	M1 antag conf	mGluR4 antag
COc1cccc(NC(=O)CSc2nc3c(c(=O)n2C)SC(C)C3)c1 (stereo not given)	1.8	-0.1	-0.093	-1	/	/	/
CCC(=O)Nc1cc(Cl)ccc1N1CCN(C(=O)CC)CC1	/	0.25	-4.9*	0.01	/	692	294
COc1ccc(NC(=O)C2CCCCN2CC(=O)OCc2ccccc2)cc1OC (stereo not given)	0.072	-0.52	-2.7*	-1	/	610	210
Cc1ccnc(SCCn2c(N3CCOCC3)nc3c2c(=O)n(C)c(=O)n3C)n1	-0.5	0.11	-0.44	-1.3	/	/	/
O=C(Nc1ccc2c(c1)OCO2)c1noc2c1CCCCC2	-4.4*	-0.04	-4*	0.057	-13	387*	232
CCOC(=O)CC(N)c1ccc2c(c1)OCO2 (stereo not given)	/	-0.47	0.79	0.11	-16	/	/
O=C(CNC1CCCCCC1)Nc1ccc(S(=O)(=O)NC2CC2)cc1	-0.045	-0.97	-4.8*	-0.96	32	182*	255
Cn1c(=O)[nH]c(=O)c2c1nc(SCCN1CCCCC1)n2CCCc1ccccc1	-0.39	-1.4	-3.8*	0.43	/	428	187
O=C(O)C(CC(=O)N1CCOCC1)NCc1ccccc1 (stereo not given)	0.041	-0.17	/	/	4	/	/
Nc1nc2ccc(S(=O)(=O)c3ccc4nc(N)sc4c3)cc2s1	1.2	1.4	-0.76	1	-69	/	/
CCOC(=O)N1CCN(C(=O)c2ccc3c(=O)n(CCC4=CCCCC4)c(=O)[nH]c3c2)CC1	-0.96	-1.1	-6.8*	-0.63	-59	191*	252
Cc1sc2nc(CN3CCCC3)nc(N3CCN(S(=O)(=O)c4cccs4)CC3)c2c1C	/	1.3	-3.9*	-0.21	/	410*	217
O=C(O)CCC(=O)Nc1ccc(S(=O)(=O)Nc2nccs2)cc1	0.4	-0.23	-11*	-0.078	/	695	195
Cc1ccc(-c2nn(CC(=O)NCCN3CCOCC3)c(=O)c3ccccc23)cc1	-0.035	0.06	-2.5*	1.9	-10	657	220
CCN(CCCNC(=O)COc1cc(=O)n(C)c2ccccc12)c1cccc(C)c1	3.3	-1.4	-1.9*	0.25	-49	630	250
CCOc1ccccc1-c1nc(-c2ccc(C)nc2OC)no1	-0.34	-0.04	-0.78*	-0.066	-106	663	237
CCN(CC)C(=O)C1CCCN(Cc2ccc(N(C)C)cc2)C1 (stereo not given)	-1.4	-1	0.11	-0.37	/	/	/
COC(=O)Cn1cnc2c(nnn2-c2ccc(C)cc2)c1=O	-0.12	0.85	-0.57	0.26	15	/	/
COc1nc(NC(C)=O)nc(C)c1Br	0.78	/	-10*	0.014	/	598	257
O=C(O)CCCn1nc(-c2ccccc2)c2ccccc21	/	0.67	0.67	-0.08	/	/	/
Cc1cc2c(c(=O)n1CCN(C)C)C(c1ccncc1)C(C#N)=C(N)O2 (stereo not given)	0.49	-0.17	-2.9*	0.089	-87	675	252
COc1ccc(OC)c(S(=O)(=O)NCCC2=CCCCC2)c1	0.099	-0.75	-2.7*	1.2	/	441*	229
COc1ccc(-n2c(SCc3ccc(C#N)cc3)nnc2-c2ccccn2)cc1	0.059	-0.35	-0.18	-0.33	-74	/	/
